# Laboratory results as given in PubChem BioAssay (NCI).
# This is part of a sample that, as a whole, favours compounds with a hit. Of some 83,000 tested, about 20% had one in any assay.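 In brief: 96-well plates, 48 h treatment, single concentration, percent growth endpoint.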 Unmarked numbers belong to inactive results. Activity calls are given as the source filed them. How the source made its calls: active means growth percent below 10; inactive means the rest.
# Tests used:
# Assay in all cases: NCI-60 one-dose screen, 48 h (100 = growth as untreated, 0 = no growth, -100 = all killed)
# Details in all cases: 10 µM unless noted
# SR leukemia = tested on: SR leukemia
# RPMI-8226 leukemia = tested on: RPMI-8226 leukemia
# OVCAR-8 ovarian = tested on: OVCAR-8 ovarian
# OVCAR-5 ovarian = tested on: OVCAR-5 ovarian
# OVCAR-4 ovarian = tested on: OVCAR-4 ovarian
# SK-OV-3 ovarian = tested on: SK-OV-3 ovarian
# IGROV1 ovarian = tested on: IGROV1 ovarian
# OVCAR-3 ovarian = tested on: OVCAR-3 ovarian
# HS 578T breast = tested on: HS 578T breast
# NCI/ADR-RES ovarian = tested on: NCI/ADR-RES ovarian
# T-47D breast = tested on: T-47D breast
# BT-549 breast = tested on: BT-549 breast
# MDA-MB-435 melanoma = tested on: MDA-MB-435 melanoma
# SW-620 colon = tested on: SW-620 colon
# MCF7 breast = tested on: MCF7 breast
# HCT-116 colon = tested on: HCT-116 colon
# HCC-2998 colon = tested on: HCC-2998 colon
# KM12 colon = tested on: KM12 colon
SMILES,growth (SR leukemia),growth (RPMI-8226 leukemia),growth (OVCAR-8 ovarian),growth (OVCAR-5 ovarian),growth (OVCAR-4 ovarian),growth (SK-OV-3 ovarian),growth (IGROV1 ovarian),growth (OVCAR-3 ovarian),growth (HS 578T breast),growth (NCI/ADR-RES ovarian),growth (T-47D breast),growth (BT-549 breast),growth (MDA-MB-435 melanoma),growth (SW-620 colon),growth (MCF7 breast),growth (HCT-116 colon),growth (HCC-2998 colon),growth (KM12 colon)
O=C1C(Cl)=C(Nc2cccc3ccccc23)C(=O)c2ccccc21,51%,17.8%,71.5%,134%,58.6%,99.1%,58.8%,39%,87.9%,81.2%,34.3%,73.4%,55.9%,68.9%,44%,47.7%,103%,58.4%
C=C1C(=O)O[C@H]2[C@H]1CC/C(COC(=O)NCc1cccc(OC)c1)=C\CC[C@@]1(C)O[C@@H]21,8.59% (active),-23.1% (active),46.1%,66.6%,49%,71.6%,32.8%,-7.55% (active),75.7%,57.3%,11.9%,16.6%,45.5%,-35.4% (active),8.22% (active),-70.9% (active),81.6%,88%
Clc1cccc(CNc2c3ccccc3nc3ccccc23)c1,-3.9% (active),-23.5% (active),31.1%,32.4%,18.8%,63.9%,16.5%,57.7%,53.7%,26.3%,40.9%,59.1%,46.6%,12%,0.909% (active),8.69% (active),-53.6% (active),40.8%
CC(=O)O[C@H]1CC[C@]2(C)[C@H]3CC=C4[C@@H]5CC(C)(C)CC[C@]5(C(=O)OCC(COC(=O)C(Cl)Cl)(COC(=O)C(Cl)Cl)NC(=O)C(Cl)Cl)CC[C@@]4(C)[C@]3(C)CC[C@H]2C1(C)C,60.3%,33.5%,68.5%,86.1%,67.6%,86.1%,89.5%,67%,83.9%,78%,32.7%,75.2%,78.6%,79.4%,41.9%,26.7%,86.9%,52.2%
Cc1cccc(N=NC(=S)NNc2cccc(C)c2)c1,107%,96.4%,108%,111%,101%,105%,92.4%,139%,116%,113%,97.6%,134%,112%,107%,92.8%,109%,104%,124%
COc1ccc(/C=C/C(=O)CCC(=O)O)cc1OC,98.5%,105%,109%,95.4%,99%,91%,108%,109%,105%,111%,93.1%,109%,106%,105%,97.1%,104%,125%,103%
N#Cc1ccc(-c2ccc(-c3cccs3)o2)cc1F,85%,70.7%,64.2%,101%,77.5%,52.1%,82.4%,80.5%,51.2%,72.1%,23.7%,78%,94.8%,98.5%,26.4%,64.5%,91.5%,83.2%
CCCCCCCCCCCCNC(=O)N[C@H](C(=O)N[C@H]1/C=C/OCCNC(=O)/C=C/[C@H](C(C)C)NC1=O)C(C)C,29%,60.3%,96%,36.1%,50.8%,106%,45.2%,24.1%,74.2%,101%,47.6%,-7.12% (active),28.3%,48.1%,32.4%,25.5%,90.4%,71.5%
O=C(NO)c1ccc(CNc2cccc3nc(C4CC4)n(-c4ccccc4)c(=O)c23)cc1,1.62% (active),-26.6% (active),-15.4% (active),35.7%,11.5%,16%,8.21% (active),0.886% (active),39.8%,-10.7% (active),22.9%,64%,10.3%,0.537% (active),27.6%,-22.1% (active),36%,8.66% (active)
CC1OC(n2c3ccccc3c3c4c(c5c6ccccc6[nH]c5c32)C(=O)N(CCN2CCOCC2)C4=O)CC(O)C1O (stereo not drawn),10.7%,27.8%,32.4%,61.7%,46.5%,6.84% (active),48.3%,48.2%,63.6%,26.4%,11%,36.9%,41.5%,27.8%,13.3%,24.3%,30%,30.7%
COc1cc2c(=O)n(CCCN(C)C)c3c4cc[nH]c4ncc3c2cc1OC,15.7%,22.2%,27.8%,71%,34.7%,42.8%,45.2%,49.1%,65%,89.4%,63.9%,72.5%,51%,24.9%,15.5%,16.8%,55.7%,19.2%
O=C(Nc1ccc(Br)cc1)Nc1cccc(Br)c1,38%,8.97% (active),48.8%,76.8%,28.8%,75.2%,25.5%,16.2%,76%,46.4%,-10.5% (active),58.2%,47.4%,29%,13.3%,27.5%,27.6%,13.2%
O=C(Nc1cccc(N=Cc2c(O)ccc3ccccc23)c1)c1ccccc1,101%,94.6%,93%,108%,88.1%,90.4%,101%,103%,97.4%,103%,85.2%,85.3%,101%,98.6%,86.3%,93.9%,102%,95.6%
COc1ccc(Oc2nc(Nc3ccc(N4CCOCC4)cc3)ncc2NC(=O)Nc2cccc(OC)c2)cc1,74.2%,56.8%,50.3%,103%,75.8%,87%,76.2%,68.4%,60.5%,85.2%,75.2%,34.3%,60.2%,67.5%,88.6%,19%,40.3%,59.2%
C=C1C(=O)O[C@H]2[C@H]1CC/C(COC(=O)NCc1[nH]nc3ccccc13)=C\CC[C@@]1(C)O[C@@H]21,4.38% (active),-10.2% (active),35.3%,58.5%,67.9%,75.6%,-20.8% (active),5.37% (active),62.5%,85.7%,37.4%,24.3%,37.3%,-28.9% (active),17.9%,-80.7% (active),87.5%,55.8%
CCOC(=O)c1ccc(NC(=O)CSC(N)=O)cc1,96.8%,87.3%,100%,99.1%,122%,128%,92%,109%,105%,99.3%,131%,93.8%,113%,103%,99.3%,87.9%,105%,111%
